# Results published in publication PMC4336329 (PLoS ONE, 2015).
# Screen size: about 310,000 compounds; about 14,000 (4.5%) showed an effect of 50% or more. Effects have a minus sign here. What follows is part of a selection rich in strong results, with near analogues and random picks from the rest.
# Biological target: human ether-à-go-go-related gene (hERG) potassium channel (human, UniProt Q12809)
# Experiment: primary screen, population patch clamp on CHO cells stably expressing hERG; higher = less effect of the substance
# 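Also: peak tail current of the secondary pulse compared with the same well before compound.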
# human ether-à-go-go-related gene (hERG) potassium channel, sequence (Q12809 whole entry, looked up): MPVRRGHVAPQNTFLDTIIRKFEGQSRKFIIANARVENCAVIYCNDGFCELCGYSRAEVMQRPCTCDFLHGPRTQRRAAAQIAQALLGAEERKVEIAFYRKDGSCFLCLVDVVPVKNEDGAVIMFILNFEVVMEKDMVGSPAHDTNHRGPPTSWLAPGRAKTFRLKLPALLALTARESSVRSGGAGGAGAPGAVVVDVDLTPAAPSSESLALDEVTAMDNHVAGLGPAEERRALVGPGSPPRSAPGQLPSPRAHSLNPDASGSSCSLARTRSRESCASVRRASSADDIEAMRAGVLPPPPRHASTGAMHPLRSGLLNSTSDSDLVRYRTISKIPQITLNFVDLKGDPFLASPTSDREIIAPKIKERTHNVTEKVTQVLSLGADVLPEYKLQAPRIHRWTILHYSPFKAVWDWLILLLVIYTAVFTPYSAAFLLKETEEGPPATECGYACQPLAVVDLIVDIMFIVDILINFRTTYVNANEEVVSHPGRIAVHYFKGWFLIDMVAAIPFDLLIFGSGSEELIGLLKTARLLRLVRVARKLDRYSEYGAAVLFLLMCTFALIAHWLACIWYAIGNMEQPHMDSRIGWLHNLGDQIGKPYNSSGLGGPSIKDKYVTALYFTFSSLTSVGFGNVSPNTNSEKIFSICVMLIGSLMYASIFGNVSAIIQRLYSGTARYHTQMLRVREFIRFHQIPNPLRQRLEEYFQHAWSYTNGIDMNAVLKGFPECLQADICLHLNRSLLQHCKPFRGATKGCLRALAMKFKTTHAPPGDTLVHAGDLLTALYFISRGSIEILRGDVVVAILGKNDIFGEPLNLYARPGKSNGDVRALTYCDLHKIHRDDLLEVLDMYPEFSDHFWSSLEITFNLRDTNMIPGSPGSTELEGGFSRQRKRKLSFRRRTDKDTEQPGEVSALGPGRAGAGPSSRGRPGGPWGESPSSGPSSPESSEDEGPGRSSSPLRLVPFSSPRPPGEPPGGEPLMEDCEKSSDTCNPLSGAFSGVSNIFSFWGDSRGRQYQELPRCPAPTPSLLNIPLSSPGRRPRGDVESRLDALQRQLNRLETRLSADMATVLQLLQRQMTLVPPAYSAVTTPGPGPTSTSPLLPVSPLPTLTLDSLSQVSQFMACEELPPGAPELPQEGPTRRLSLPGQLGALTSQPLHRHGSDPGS
row,Compound,"hERG current change (%, negative = inhibition) at 10uM [%]"
1,Cc1ccccc1NC(=O)CSc1nnc(Cc2cccn2C)n1-c1ccc(F)cc1,-0.084
2,O=C(Cc1cccs1)N/N=C/c1ccccn1,-7.62
3,Cc1ccc2c(C)c(C(=O)N3CCN(C4CCS(=O)(=O)C4)CC3)oc2c1C (stereo not shown),-4.49
4,CCCn1c(C)cs/c1=N\C(=S)Nc1ccccc1,12.8
5,COc1ccc(CN2CCCC(CO)(Cc3ccc(F)cc3)C2)c(OC)c1OC (stereo not shown),-71.1
6,Nc1c(C(=O)NCc2ccccc2)c2nc3ccccc3nc2n1-c1ccc2c(c1)OCO2,5.58
7,Cc1nnc(NC(=O)c2csc3c2CCC(C)C3)s1 (stereo not shown),13.9
8,Cc1ccc(C(=O)N/C(=C\c2cccs2)C(=O)NCCCn2ccnc2)cc1,-70.3
9,NC(=O)COC(=O)CC(NC(N)=O)c1ccc(Cl)cc1 (stereo not shown),17.6
10,O=C(NC1CCCCC1)C1CC=CCC1C(=O)OCC(Cl)=C(Cl)Cl (stereo not shown),-20.7
11,Cc1cc2c(cc1S(=O)(=O)N(C)C1CCCCC1)OCC(=O)N2,7.2
12,CC(C)CCn1c(SCCN2CCOCC2)nc2c1c(=O)[nH]c(=O)n2C,-17.7
13,S=C(NCc1ccc(Cl)c(Cl)c1)Nc1ccc2c(c1)OCO2,-6.19
14,O=C(COc1ccccc1)Nc1nc2c(s1)CCCC2,-20.3
15,COc1ccc2[nH]c(CN3CCN(CCC(C)C)C(CCO)C3)c(C)c2c1 (stereo not shown),23.5
16,Cc1cccc(/C=N/NC(=O)Cc2ccc(Cl)cc2)c1O,18.6
17,O=C(c1cc2c(s1)CCC2)N1C(=O)c2ccccc2S1(=O)=O,12.9
18,CCN(C(=O)COC(=O)c1cccnc1Nc1ccccc1F)C1CCS(=O)(=O)C1 (stereo not shown),-9.99
19,COc1ccc(NS(=O)(=O)c2cccc(C(=O)N3CCN(Cc4ccc5c(c4)OCO5)CC3)c2)cc1,-76.8
20,Cc1cccc(CN2CCC(CNC(=O)CSc3cc(=O)n(C)c4cc(Cl)ccc34)CC2)c1,-69.7
21,Nc1nc(COC(=O)c2ccc3c(c2)OCCO3)nc(Nc2ccccc2)n1,10.2
22,COC(=O)CCCC(=O)NC1CC(C)(C)Cc2c1cnn2-c1ccc(C)cc1 (stereo not shown),-24.7
23,CC(=O)c1ccc(NC(=O)CSc2ccc3nnc(-c4ccccn4)n3n2)cc1,-64.7

row,Compound,"hERG current change (%, negative = inhibition) at 10uM [%]"
1,CC1(C)CC(NC(=O)c2ccc(Cl)cc2Cl)CC(C)(C)N1,2.81
2,Cc1ccc(C(C)C)c(OCCCN2CCc3ccccc3C2)c1.Cl,-70.1
3,Fc1cccc(Cc2noc(CN3CCOCC3)n2)c1,11.4
4,CC(C)Cn1c(NCCN(C)C)nc2c1c(=O)[nH]c(=O)n2C,10.1
5,CCOC(=O)N1CCN(Cc2nc(N)nc(Nc3ccccc3C)n2)CC1,-14.9
6,COc1ccc(CNC(=O)c2ccc(-c3ccccc3)cc2)cc1OC,0.777
7,COc1ccc(CN2CCN(S(=O)(=O)c3ccc(NC(C)=O)cc3)CC2)cc1.O=C(O)C(=O)O,-29.4
8,O=C(CCN=C1NS(=O)(=O)c2ccccc21)OCC(=O)c1ccc(F)cc1,-3.17
9,CN(C)CC1CCCCC1OC(=O)c1ccc(Cl)c(Cl)c1.Cl (stereo not shown),-52.1
10,CCC(C(=O)NC(C)(C)C)N(C(=O)Cn1nnc(-c2cccs2)n1)c1cnc2ccccc2c1 (stereo not shown),-13.3
11,CC(C)NC(=O)CN1C(=O)CSc2ccc(S(=O)(=O)N3CCCC3)cc21,15.6
12,O=C(NCc1ccccn1)/C(=C/c1ccco1)NC(=O)c1ccccc1,-10
13,CCOC(=O)c1cnc2c(C)c(Cl)ccc2c1NCCCN1CCOCC1,-49.2
14,CC1=NNC(=O)/C1=C\c1cn(-c2ccccc2)nc1-c1ccc(Cl)cc1,3.69
15,O=[N+]([O-])c1ccccc1/C=C/C=N/n1c(-c2ccc(Cl)cc2)n[nH]c1=S,17.5
16,COc1ccc(C2=Nn3c(nnc3-c3cc(C)[nH]n3)SC2)cc1,-64
17,Cc1cc(Br)cc(C)c1NC(=O)c1ccc(C#N)cc1F,-21.2
18,Cc1nn(-c2ccc(Cl)cc2Cl)c(=O)c2ccccc12,-11.3
19,O=C(c1ccco1)N1CCN(Cc2cc(=O)c(OCc3ccc(F)cc3)co2)CC1,-62.2
20,CC(C)(C)NC(=O)[C@@H]1C[C@@H]2CCCC[C@@H]2CN1C[C@@H](O)[C@H](Cc1ccccc1)NC(=O)[C@H](CC(N)=O)NC(=O)c1ccc2ccccc2n1,-9.59
21,O=C(NCC(=O)N(c1cccc(F)c1)C(C(=O)NCC1CCCO1)c1ccccc1)c1ccco1 (stereo not shown),6.26
22,OCC[C@H]1C[C@H](O)[C@@H](O)[C@@]2(CCc3ccccc3CO2)O1,7.83
23,COc1ccc(CCN(C)C(=O)c2oc3ccccc3c2C)cc1OC,-0.562

row,Compound,"hERG current change (%, negative = inhibition) at 10uM [%]"
1,O=C(Nc1ccc(Cl)cc1)NC1CCCC1Cc1ccco1 (stereo not shown),-15.3
2,Cn1c(CCN2CCN(c3ccccn3)CC2)nc2cc(NC(=O)COc3ccc([N+](=O)[O-])cc3)ccc21,-5.69
3,COC(=O)CSc1nc2c(c(=O)n(C)c(=O)n2C)n1CCC(C)C,-5.54
4,CC(C)C(=O)Nc1ccccc1C(=O)OCC(=O)c1ccc2c(c1)OCCO2,-10.4
5,O=C(CSc1nc2ccccc2n1Cc1ccccc1)N/N=C/c1ccco1,-60.7
6,COCC(=O)N1CCCC(C(=O)c2ccc(C(F)(F)F)cc2)C1 (stereo not shown),-0.113
7,COC(=O)c1cccc(NC(=S)Nc2ccccc2Cl)c1,-3.48
8,Cc1[nH]c(C)c(S(=O)(=O)Nc2ccccc2Cl)c1C(=O)N1CCCC1,15.7
9,Clc1ccc(C(c2nnnn2C2CCCC2)N2CCSCC2)cc1 (stereo not shown),-24.4
10,Cc1ccc(C(=O)N(C)CCOc2ccccc2)cc1S(=O)(=O)N1CCCCC1,-51.4
11,Cc1ccc(CCNC(=O)C2CCN(c3nn4c(=O)cc(C)nc4s3)CC2)cc1,-33.4
12,CC#C[C@@H](CC)c1ccc2ccn(C)c2c1,-4.51
13,COc1ccc(S(=O)(=O)N2CCN(c3ccccc3OC)CC2)cc1OC,-2.71
14,O=C(COc1ccccc1Cl)NC(=O)NC1CCCCC1,5.11
15,Cc1cccn2c(=O)c3cc(C(=O)NCc4ccc(F)cc4)c(=N)n(CC4CCCO4)c3nc12 (stereo not shown),-74
16,O=C(CN1CCCC1)Nc1cc(C(F)(F)F)cc(C(F)(F)F)c1,-17.9
17,Cl.Nc1nonc1C(=O)NCCNCc1ccccc1OCc1ccccc1F,-60.5
18,CCCOC(=S)NC(=O)c1sc2ccccc2c1Cl,12.3
19,CC(C)CNc1nc(Oc2ccc(=O)[nH]n2)nc(N2CCOCC2)n1,7.99
20,CN(C1CCCCC1)S(=O)(=O)c1ccc2c(c1)c(=O)c(C(=O)NCCN1CCCC1)cn2C,-27.7
21,O=C(Cc1ccccc1)Nc1ccc2oc(-c3ccncc3)nc2c1,0.815
22,O=C1c2ccccc2C(=O)c2c1cccc2N1CCN(Cc2ccccc2)CC1,-56.9
23,CN(C(=O)COC(=O)C1c2ccccc2Oc2ccccc21)C1CCS(=O)(=O)C1 (stereo not shown),4.56

row,Compound,"hERG current change (%, negative = inhibition) at 10uM [%]"
1,COc1ccc(OC)c(/C=C/C(=O)Oc2ccc(C(C)=O)cc2)c1,13.8
2,CCOc1ccccc1CN1C(=O)NC2(CCCCCC2)C1=O,9.32
3,CCOC(=O)c1c(CN2CCN(C)CC2)oc2ccc(O)cc12,-38
4,Cc1cc(N2CCN(c3ccccc3)CC2)n2c(n1)nc1ccccc12,-68.7
5,Cc1cc(NC(=O)CSCC(=O)Nc2ccccc2Oc2ccccc2)no1,-8.79
6,COc1cccc2c(C)cc(N3CCCCCC3)nc12,-52.9
7,O=C(CN1CCN(S(=O)(=O)N2CCCCC2)CC1)Nc1cc(Cl)ccc1Cl,10.7
8,COc1cccc(N2C(=O)C3CCCN3C2c2ccc(F)cc2)c1 (stereo not shown),6.88
9,O=C(c1ccco1)N1CCN(C(=S)Nc2cc(F)cc(F)c2)CC1,-16.5
10,Cc1cccc2c1-c1sc(C(=O)NCCCN3CCCC(C)C3)cc1CO2 (stereo not shown),-77.9
11,CC(NC(=O)c1cnccn1)c1ccc(S(N)(=O)=O)cc1 (stereo not shown),-2.33
12,CCCCN(C)CCNC(=O)CCn1nc(-c2ccc(C)cc2)ccc1=O,-83.4
13,COc1ccc(/C=C(\NC(=O)c2ccco2)C(=O)NCc2ccco2)cc1,8.89
14,COc1cccc(NC(=O)NCC2CCN(Cc3ccc(F)cc3)CC2)c1,-47.4
15,Nc1c2c(nc3cccc(Cl)c13)N(c1ccccc1)CC2,31.7
16,O=c1cc(CN2CCN(c3cccc(C(F)(F)F)c3)CC2)nc2sccn12,-46.3
17,O=C(C1CC(=O)N(c2ccccc2)C1)N1CCN(c2ccccc2F)CC1 (stereo not shown),-13.4
18,Cc1cc(NC(=O)CCCC(=O)OCC(F)(F)C(F)F)cc(C)c1C(=O)O,20.1
19,COc1ccccc1NC(=O)CCN1C(=O)/C(=C/c2cc(OC)c(OC)c(OC)c2)SC1=S,13.8
20,COc1cccc(NC(=S)N/N=C2\CC(C)(C)Oc3ccc(O)cc32)c1,3.3
21,COc1ccc(O)c(CN2CCCC(C(=O)c3sccc3C)C2)c1 (stereo not shown),9.89
22,CCCCNC(=O)N1CCCN(c2ccc(C#N)cn2)CC1,-49.8
